Results as given in PubChem BioAssay AID1159580 (chemical genetic matrix, 2015).
Several values for one entry are separate records, joined by “and”; a condition that tells them apart may be missing. Equal values may be shown once. About 2,000 (36%) of roughly 5,500 compounds were called active. Not shown: some 18% with an inconclusive outcome. Rule as the data show it: active = normalized growth mostly below about 0.91 (no sharp cut-off); inconclusive = no clear call, values can overlap the other calls; inactive = mostly above about 0.92. Some of the results follow.

Assay: chemical genetic growth profiling, strain panel (AID 1159580);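 also: tested at 20 µM; growth read once vehicle control cultures reached saturation at 30 °C; 1 = growth at the plate median or of vehicle wells; lower values mean less growth of the strain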
Conditions: S. cerevisiae deletion strains, growth OD

Measured: normalized growth

CCOC(=O)C(Cc1ccc(O)cc1)NC(C)=O (stereo unspecified)
inactive: locus YAL013W, strain DEP1, stronger effect = lower value 0.99 | locus YAL021C, strain ccr4, stronger effect = lower value 1.01 | locus YAL026C, strain drs2, stronger effect = lower value 1.01 | locus YAL030W, strain snc1, stronger effect = lower value 1 | locus YBL061C, strain skt5, stronger effect = lower value 1.02 | locus YBR009C, strain hhf1, stronger effect = lower value 0.974 | locus YBR021W, strain FUR4, stronger effect = lower value 1.01 | locus YBR023C, strain chs3, stronger effect = lower value 1.01 | locus YBR171W, strain sec66, stronger effect = lower value 1.01 | locus YBR229C, strain ROT2, stronger effect = lower value 1.01 | locus YBR231C, strain swc5, stronger effect = lower value 1 | locus YBR279W, strain paf1, stronger effect = lower value 1 | locus YCL011C, strain gbp2, stronger effect = lower value 1 | locus YCL016C, strain dcc1, stronger effect = lower value 1 | locus YCL029C, strain bik1, stronger effect = lower value 0.999 | locus YCL069W, strain vba3, stronger effect = lower value 0.989 | locus YCR088W, strain abp1, stronger effect = lower value 1.01 | locus YDL005C, strain med2, stronger effect = lower value 1.02 | locus YDL035C, strain GPR1, stronger effect = lower value 1.02 | locus YDL040C, strain nat1, stronger effect = lower value 1.01 | locus YDL074C, strain BRE1, stronger effect = lower value 1.02 | locus YDL101C, strain DUN1, stronger effect = lower value 1.02 | locus YDL134C, strain PPH21, stronger effect = lower value 1 | locus YDL185W, strain tfp1, stronger effect = lower value 0.993 | locus YDL192W, strain arf1, stronger effect = lower value 0.996 | locus YDR001C, strain nth1, stronger effect = lower value 1.01 | locus YDR069C, strain doa4, stronger effect = lower value 0.998 | locus YDR101C, strain arx1, stronger effect = lower value 0.996 | locus YDR137W, strain rgp1, stronger effect = lower value 1.02 | locus YDR150W, strain NUM1, stronger effect = lower value 1.01 | locus YDR159W, strain sac3, stronger effect = lower value 0.985 | locus YDR162C, strain NBP2, stronger effect = lower value 1.02 | locus YDR195W, strain ref2 1.01 | locus YDR297W, strain sur2, stronger effect = lower value 1 | locus YDR318W, strain mcm21, stronger effect = lower value 1.01 | locus YDR334W, strain swr1, stronger effect = lower value 0.997 | locus YDR335W, strain msn5, stronger effect = lower value 1.01 | locus YDR388W, stronger effect = lower value 1.01 | locus YDR392W, strain spt3, stronger effect = lower value 1.03 | locus YDR502C, strain sam2, stronger effect = lower value 0.992 | locus YEL003W, strain gim4, stronger effect = lower value 1.01 | locus YEL037C, strain rad23, stronger effect = lower value 1 | locus YEL061C, strain CIN8 (second series), stronger effect = lower value 0.998 | locus YEL061C, strain CIN8, stronger effect = lower value 1.01 | locus YER015W, strain faa2, stronger effect = lower value 1 | locus YER016W, strain bim1, stronger effect = lower value 1.03 | locus YER110C, stronger effect = lower value 1.01 | locus YER111C, strain swi4, stronger effect = lower value 1.02 | locus YER155C, strain BEM2 (second series), stronger effect = lower value 1.04 | locus YER155C, strain BEM2, stronger effect = lower value 1 | locus YER167W, strain BCK2, stronger effect = lower value 1.02 | locus YFR010W, strain ubp6, stronger effect = lower value 0.987 | locus YGL078C, strain dbp3, stronger effect = lower value 0.993 | locus YGL086W, strain mad1, stronger effect = lower value 1 | locus YGL167C, strain pmr1, stronger effect = lower value 1.01 | locus YGL173C, strain kem1, stronger effect = lower value 1.01 | locus YGL227W, strain vid30, stronger effect = lower value 1 | locus YGL240W, strain doc1, stronger effect = lower value 1.03 | locus YGL248W, strain PDE1, stronger effect = lower value 1.01 | locus YGL253W, strain hxk2, stronger effect = lower value 1 | locus YGR078C, strain PAC10, stronger effect = lower value 1.02 | locus YGR135W, strain pre9, stronger effect = lower value 0.989 | locus YGR229C, strain SMI1, stronger effect = lower value 1.03 | locus YGR252W, strain gcn5, stronger effect = lower value 0.961 | locus YHR013C, strain ard1, stronger effect = lower value 1.03 | locus YHR027C, strain rpn1, stronger effect = lower value 1.01 | locus YHR030C, strain SLT2, stronger effect = lower value 1.02 and 0.974 | locus YHR079C, strain IRE1 (second series), stronger effect = lower value 1.01 | locus YHR079C, strain IRE1, stronger effect = lower value 0.984 | locus YHR094C, strain hxt1, stronger effect = lower value 1.01 | locus YHR129C, strain ARP1, stronger effect = lower value 1.01 | locus YHR142W, strain chs7, stronger effect = lower value 1.01 | locus YHR200W, strain rpn10, stronger effect = lower value 1.01 | locus YIL066C, strain RNR3, stronger effect = lower value 1.01 | locus YIL073C, strain SPO22, stronger effect = lower value 1 | locus YIL125W, strain kgd1, stronger effect = lower value 1 | locus YIR030C, strain dcg1, stronger effect = lower value 0.997 | locus YJL092W, strain hpr5, stronger effect = lower value 1 | locus YJL095W, strain BCK1 (second series), stronger effect = lower value 1.03 | locus YJL095W, strain BCK1, stronger effect = lower value 1.04 and 0.965 | locus YJL115W, strain asf1, stronger effect = lower value 0.999 | locus YJL129C, strain trk1, stronger effect = lower value 1.02 | locus YJL134W, strain LCB3, stronger effect = lower value 1.02 | locus YJL154C, strain vps35, stronger effect = lower value 1.01 | locus YJL164C, strain tpk1, stronger effect = lower value 1 | locus YJL166W, strain qcr8, stronger effect = lower value 0.995 | locus YJL168C, strain set2, stronger effect = lower value 1.01 | locus YJL187C, strain SWE1 (second series), stronger effect = lower value 1.02 | locus YJL187C, strain SWE1, stronger effect = lower value 1.01 | locus YJR043C, strain POL32, stronger effect = lower value 1.02 | locus YJR066W, strain TOR1, stronger effect = lower value 0.887
